# Source: PubChem (Broad Institute)
# This is one part of a sample in which hits are shown more often than they occur.
# Tgondii IFNg: inhibitors of Toxoplasma gondii growth with IFN-gamma; Toxoplasma gondii growth in IFN-gamma-treated host cells; stronger effect = lower value; activity change, negative = inhibition, % (concentration not given with the values); actives 3.8% (n = 69,000); AID 1259416; in the data active means activity change below about -70%, passing the limit was not always enough;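 further: host cells are HeLa cells infected with Toxoplasma gondii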
# An asterisk follows results filed as active; ! = a repeat was not active.
SMILES,Tgondii IFNg
CC(C)C(=O)NCc1csc(C2CCCN(C(=O)c3c(F)cccc3F)C2)n1 (centres undefined),-5.2
Cc1cnc(N2CCCC(OCc3cccnc3)C2)nc1N(C)C (centres undefined),4.9
COC(=O)c1cc2n(n1)CCCN(C(=O)c1cc(C)[nH]c(=O)c1)C2,5.1
O=C(N1CCC(n2cnc3cccnc32)CC1)N1c2ccccc2Sc2ccccc21,-11.3
CCCn1nccc1C(=O)N1CCNCC1C(=O)NCc1ccncc1 (centres undefined),1.0
CCCN1C(=O)CCc2cc(NC(C)=O)ccc21,29.6
COc1cc(NC(=O)Nc2ccc(OC(F)(F)F)cc2)cc(C(F)(F)F)c1,-95.9*
Cc1nc(-c2ccc(F)cc2)sc1CCNC(=O)C(=O)Nc1ccc(F)cc1,21.5
